According to ChEMBL document CHEMBL3988442, “University of Dundee, Small-Polar-MMV Screening Library” (2021):
Out of some 48,000 compounds screened, about 13,000 (27%) showed an effect of 50% or more. Some of the results follow.

Each compound was assayed on Wolbachia pipientis (assay: Anti-Wolbachia Cell-Based Screen). Settings: 5 µM.
Assay type: functional
Parameters: scale not given: in the data most compounds retested in dose-response had high values

| SMILES | Percent Effect [%] |
| --- | --- |
| CCc1cc(NCCCC2CCOC2)n2nccc2n1 (centres undefined) | -1.009 |
| O=C1CCCN1CCCN1CCCCC1Cn1cncn1 (centres undefined) | 3.397 |
| COCC(=O)N1CCC2(CC1)c1ccccc1[C@@H](N1CCSCC1)[C@@H]2O | 1.916 |
| CC(C)N1CCC(C(=O)N2CCC(C(O)c3nccn3C)CC2)CC1 (centres undefined) | 119.5 |
| Cc1cccc(CN2CCOC(C)(C(=O)N3CCOCC3)C2)n1 (centres undefined) | 111.3 |
| C[C@@H]1C[C@H]2CN(C(=O)C3=CCCCC3)C[C@H]2O1 | 0.662 |
| CC(C)Nc1nc2c(s1)C(=O)CN(C)C2 | 130.6 |
| COCCN(CC1CCCO1)C(=O)CCNC(=O)c1ccccc1F (centres undefined) | 6.163 |
| CN(CCCc1cc(-c2ccc(F)cc2)n(C)n1)CC(=O)NC(N)=O | 129.4 |
| Cc1ncc(CN(C)CC(O)c2cccc(C(F)(F)F)c2)s1 (centres undefined) | 2.292 |
| FC(F)Oc1ccccc1CNCc1cc(Br)c2c(c1)OCO2 | 6.017 |
| C[C@H](O)CNC(=O)c1cnc(-c2ccccc2)nc1O | -14.22 |
| CC1CN(S(=O)(=O)c2ccc(F)cc2)c2cccnc2O1 (centres undefined) | -6.329 |
| CN(C)C(=O)CN1CCC(c2cccc(Cc3ccc(F)cc3)n2)CC1 | 83.25 |
| CCN(CC)CCn1ccnc1-c1[nH]cnc1C | 9.707 |
| CCn1ncc2c1CN(C(=O)Cc1ccccn1)CC2COC.O=C(O)C(F)(F)F.O=C(O)C(F)(F)F (centres undefined) | -10.79 |
| O=C(O)C(F)(F)F.O=C([C@H]1COC[C@H]2CN(C3CCCC3)C[C@H]21)N1CCCO1 | 3.277 |
| CC(C)N(C)C[C@H]1OC[C@@H]2CCN(Cc3cccc(C#N)c3)C[C@@H]21.O=C(O)C(F)(F)F.O=C(O)C(F)(F)F | 7.862 |
| CC(C)S(=O)(=O)NCC1CCCN(C(=O)c2cccnc2)C1 (centres undefined) | -9.569 |
| CC(C)[C@@H]1CN(Cc2cnc(C3CCCCC3)nc2)C[C@H]1N(C)C | -9.184 |
| Cc1cccc(C2(O)CCN(C(=O)c3ccc(N(C)C)cc3)CC2)c1C | -4.914 |
| Cc1c(-c2ccncc2)n[nH]c1NC(=O)CCOC(C)C | -12.27 |

| SMILES | Percent Effect [%] |
| --- | --- |
| O=c1[nH]nc2c(S(=O)(=O)N3CCN(c4ccc(F)cc4)CC3)cccn12 | 130.4 |
| N#CCCN(CCC#N)C(=O)CN1CCCC1Cc1cccc(F)c1 (centres undefined) | -4.236 |
| CCC(CO)N(Cc1cccs1)C(=O)Cc1ccncc1 (centres undefined) | -5.56 |
| Cc1cccc(COC[C@@H]2CC[C@H]3[C@H](CCN3Cc3ccco3)O2)n1.O=C(O)C(F)(F)F.O=C(O)C(F)(F)F | -8.217 |
| CCc1nc(C)ncc1C(=O)N1CC(=O)N(C)c2ccccc21 | -0.2346 |
| Cc1nc(CN2CCC23CCN(C(=O)c2ccco2)CC3)cs1 | 98.46 |
| CCN(CCC(=O)OC)C(=O)c1cccc(Cn2nc(C)cc2C)c1 | 2.618 |
| Cc1nc(CN2C(=O)C[C@@H]3[C@@H]2CCN3C(=O)C2CCOCC2)cs1 | 6.269 |
| Cc1cc2ccccc2n1CCC(=O)N1CCC[C@H]1C(N)=O | -2.793 |
| CC[C@@H]1N(Cc2ccc(C)s2)CCC[C@]12CCC(=O)N2C.O=C(O)C(F)(F)F | 100.7 |
| COc1cc(CN(C)C(=O)NCCC2CCCO2)ccc1SC (centres undefined) | -4.598 |
| CC(C)S(=O)(=O)CC(=O)NCC(Cc1ccc(F)cc1)C(N)=O (centres undefined) | 124.5 |
| CC(C)CC(NCc1cscn1)c1ccccn1 (centres undefined) | 95.9 |
| O=C(NCCN1CCOCC1)NCc1ccc(-n2cccn2)cc1 | -7.54 |
| CCCN(Cc1nccn1C)C(=O)c1cnn[nH]1 | -16.97 |
| COc1cc(CNc2ccc(Cl)cc2)ccc1OCC(=O)O | 106 |
| O=C1NC2(CCc3ccccc31)CCN(C(=O)c1ccncc1)C2 (centres undefined) | 94.99 |
| CCc1noc(CCC(=O)N2CCC(c3ccn[nH]3)C2)n1 (centres undefined) | 80.59 |
| Cc1cc(C2CCCN2C(=O)CN2C(=O)OC(C)(C)C2=O)on1 (centres undefined) | 91.01 |
| CN1CCN(S(=O)(=O)c2cncc(F)c2)c2ccccc2C1 | -3.116 |
| Cc1ccc(C)c2c(=O)cc(CN3CC[C@@H](N)[C@H](O)C3)[nH]c12 | -6.693 |
| CCCN1CCc2nc(SCc3c(C)cc(C)cc3C)[nH]c(=O)c2C1 | 4.96 |

| SMILES | Percent Effect [%] |
| --- | --- |
| COCC(=O)N1CCCC(C)(c2nncn2C)C1 (centres undefined) | 100.7 |
| CN(C)S(=O)(=O)N1CCN(CC2CCOc3ccccc3C2)CC1 (centres undefined) | -1.148 |
| O=C(Cn1cc(C(=O)O)ccc1=O)NCc1ccc(F)cc1Cl | 11.66 |
| Cc1ccc(S(=O)(=O)N2CCCC3(CCCN3S(C)(=O)=O)C2)cc1F (centres undefined) | 98 |
| Cc1n[nH]c(C)c1-c1c(C#N)c(N)nc2c1CCc1[nH]ccc1-2 | 9.181 |
| O=C(NCc1nnc2n1CCCCC2)N(Cc1ccncc1)C1CC1 | -19.08 |
| CCn1cc(NC(=O)NC2CCCc3c2cnn3CCO)cn1 (centres undefined) | 0.905 |
| CC(C)C[C@H](NC(=O)c1cc(-c2cccn2C)n[nH]1)C(N)=O | 6.399 |
| CNc1ncccc1CN1CCCCC1c1ccnc(N)n1 (centres undefined) | 116.5 |
| CNc1cc(C)nc(N2C[C@@H](C(=O)O)[C@H](C3CC3)C2)n1 | 7.259 |
| CN(C)CCN1CCCC12CCCN(Cc1ccco1)C2.O=C(O)C(F)(F)F.O=C(O)C(F)(F)F.O=C(O)C(F)(F)F (centres undefined) | -6.586 |
| COc1ccc(-c2noc(Cn3cc4c(n3)CCC4)n2)c(OC)c1OC | 2 |
| c1cc(CN2CCC(Cc3noc(C4CC4)n3)CC2)c2c(c1)OCO2 | 85.87 |
| O=C(O)C(F)(F)F.O=C(O)C(F)(F)F.c1cncc(C2COC3(CCN(Cc4cccs4)CC3)C2)c1 (centres undefined) | 94.58 |
| O=C(Cc1cccnc1)NC1COc2ccccc2C1=O (centres undefined) | -10.11 |
| CSCc1ccc(CNCCN2CCOCC2)o1 | -4.251 |
| COc1ccccc1N1CCN(C(=O)CCn2ccc(C)n2)CC1(C)C | -8.619 |
| O=C(NCc1ccccc1)c1nnc2ccc(N3CCOCC3)cc2n1 | 4.321 |
| COC(=O)N1CCC(Nc2cccc(F)c2C#N)CC1 | 6.326 |
| COc1ccc2c(c1)C(=O)N(C)C1(CCN(CC=C(C)C)CC1)N2 | -3.399 |
| Cc1ccc(CCNC(=O)NCc2cccc(OC(F)F)c2)cn1 | -2.718 |
| CSC(C)C(=O)N1CCN(CC(C)(C)O)CC1 (centres undefined) | -3.379 |

| SMILES | Percent Effect [%] |
| --- | --- |
| O=C(NCc1cccnc1N1CCCC(O)C1)c1ccc2[nH]nnc2c1 (centres undefined) | 86.94 |
| COc1ccccc1C(=O)N1CCN(C(=O)CCn2ccnc2)CC1 | 1.871 |
| c1cnn(CC2CN(CC3CCCCC3)CCO2)c1 (centres undefined) | 102.2 |
| CC(CNC(=O)c1nnn(-c2ccccc2)c1C(F)(F)F)N(C)C (centres undefined) | 5.891 |
| Cc1noc(C)c1CN(C)C(=O)NC(C)Cc1ccco1 (centres undefined) | 8.322 |
| Nc1nc2c(c(NC(=O)Nc3ccccc3)n1)CCCC2 | -9.493 |
| CCOCC1CN(S(C)(=O)=O)Cc2ncn(CC3CC3)c21 (centres undefined) | -5.705 |
| Cc1ccc(-n2ccnc2)c(C(=O)NCCOCC(F)(F)F)c1 | 1.401 |
| Cc1cc(Br)cnc1N(C)CC1CCOC1 (centres undefined) | 110.5 |
| Cc1ccc(C(=O)NC2CCN(C(=O)Nc3ccncc3)CC2)o1 | 166.8 |
| CN(Cc1nncn1C)C(=O)c1cc(COc2ccccc2)[nH]n1 | -18.45 |
| CO[C@H]1CC[C@H]2[C@H]1OCCN2C(=O)CC1=CCCCC1 | 98.05 |
| NC(=O)C1CCN(CC(=O)NCCc2c(F)cccc2F)CC1 | -5.279 |
| CCN1CCN(c2ncc(-c3cc(C)no3)c(-c3ccoc3C)n2)CC1 | -0.7712 |
| Cc1ccoc1C(=O)N1CC(C(=O)N2CCOCC2)C2(CCOCC2)C1 (centres undefined) | -39.43 |
| Cc1ncsc1CCN(C)Cc1cc2n(n1)CCN(Cc1ncc[nH]1)C2 | 0.3121 |
| CC(CNC(=O)c1c[nH]nn1)Oc1ccc(Cl)cc1 (centres undefined) | 99.95 |
| Cc1ccc(S(C)(=O)=O)cc1C(=O)NS(=O)(=O)c1ccc(Cl)cc1 | -5.911 |
| Cc1ncc(C(=O)N2CCC(C(=O)NC3CCCC3)C2)c(C)n1 (centres undefined) | 133.9 |
| O=C(CN1CCC(c2ccnn2CCO)CC1)NCC1CC1 | -5.639 |
| CN1CCC(NC(=O)NCCNc2ccccn2)CC1 | 10.59 |
| CCc1nc(C(=O)N2CCOCC2CC(=O)c2ccccc2)c[nH]1 (centres undefined) | -17.76 |

| SMILES | Percent Effect [%] |
| --- | --- |
| CC(c1ccc(C(F)(F)F)cc1)N1CCN(CCS(C)(=O)=O)CC1 (centres undefined) | -14.82 |
| O=C(C1CC1)N1CC[C@H]2[C@@H]1CCC(=O)N2c1ccccc1 | 23.82 |
| CO[C@H]1CCN(c2ncccn2)[C@H]1Cc1ccccc1 | 1.779 |
| COCCN1CCCC2(CCN(c3nc(C)nc4ccsc34)C2)C1=O (centres undefined) | -7.564 |
| CN1CCN(C(=O)CCc2cccnc2)c2ccc(F)cc21 | -6.701 |
| CC(C)(C)N1CC(C(=O)NCc2nc(C3CCCCC3)no2)CC1=O (centres undefined) | -1.29 |
| O=C(N[C@@H]1CN(Cc2ccc3[nH]ccc3c2)C[C@H]1O)c1cscn1 | 101.2 |
| CCn1cnnc1CNC(=O)C1COc2ccc(Cl)cc2C1 (centres undefined) | -2.501 |
| Cc1cc(C(=O)NC2CCN(CC(N)=O)CC2)nn1C(C)(C)C | 133.1 |
| Cc1nnc([C@]23COC[C@H]2CN(Cc2cnn(C)c2)C3)o1.O=C(O)C(F)(F)F | -19.13 |
| O=C1CC[C@@H]2[C@@H](CCN2S(=O)(=O)C2CC2)N1CC1CC1 | 105.6 |
| CCc1nnc2n1CCN(Cc1csc(-c3ccsc3)n1)C2 | -5.09 |
| Cc1nc(C(NC(=O)CC(F)(F)F)c2ccc(Cl)cc2)no1 (centres undefined) | 0.7806 |
| COCCNC(=O)[C@H]1CN(c2ncccn2)C[C@H]2OCC[C@@H]12 | -34.97 |
| O=C(c1ccc2sccc2c1)N1CCC(C(=O)O)(n2ccnc2)CC1 | -1.881 |
| Cc1noc(C)c1CC(=O)OCc1nc(N)c2ccccc2n1 | -18.91 |
| CCCc1nc(CN(CC)C(=O)c2onc3ccccc23)no1 | 89.45 |
| c1cc(CNc2nnc(Cc3ccsc3)o2)cs1 | -17.73 |
| Cl.O=C([C@H]1CCCO1)N1CCC2(CC1)CNCc1ccccc12 | -10.28 |
| Cn1ncc2c(=O)[nH]c(N3CCCC3c3cccc(Cl)c3)nc21 (centres undefined) | -9.423 |
| Cc1nc(CNC(=O)[C@@H]2CCCN2C(=O)OC(C)(C)C)cs1 | -12.19 |
